{"source": "the supplement of paper PMC6555819"}
{"system": "THRa:RXRa (NR concentration 90 nM, RXRa partner concentration 90 nM)", "experiment": "PBM binding z-score (relative to random genomic background probes); higher = stronger binding; sequences stand for … in GC…GCGATTGACAGCGTAGAATGAAGG", "how_it_was_run": "(§1)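 Ligand-free nuclear receptor dimers were applied to custom Agilent 4×180K protein-binding microarrays whose double-stranded probes carried direct-repeat seeds, single-nucleotide variants, half-site ablations and random human genomic background sequences in 34-nt variable regions. Incubation lasted 1 h. Binding z-scores were computed against the random background probes from regression-normalized fluorescence.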"}
{"sequence": "AATACAGGGCCACTAGGCCAGAGTAGGTACGAAT", "PBM binding z-score": -0.0637}
{"sequence": "TCTTGTAAATCAGCAGGTTAAGAAAGCTGGCCAA", "PBM binding z-score": 0.32}
{"sequence": "ACTATTAGTTGACTTAGGGCAACCGTTACGACGC", "PBM binding z-score": 1.53}
{"sequence": "CAAACTAGGTCCCGAAAGGTCAAAGTCGAATGAC", "PBM binding z-score": 4.1}
{"sequence": "CGTCCACGGTCAGCAGGTCAGTGAAAGCGACGTG", "PBM binding z-score": 1.22}
{"sequence": "ATCGAAAGGTCGGAGGTGAGTATACCCACCCGAA", "PBM binding z-score": 1.77}
{"sequence": "GCTTACGGGTCAAAGGTTATTGCATGAATAGAAT", "PBM binding z-score": 3.78}
{"sequence": "ATTCGGAGGACAAAGGTCAGAGCTACGCCAGTGA", "PBM binding z-score": 3.41}
{"sequence": "GGTAGCAGGCCATTTGGGTCACTCAATGACGGGC", "PBM binding z-score": 1.84}
{"sequence": "GATACAGGGTCAGCTCGAGGCCAGAGTATGGAAA", "PBM binding z-score": 3.83}
{"sequence": "GCTTGTAGATCAAGGTTAAGATAGACTAAGCTAA", "PBM binding z-score": 1.21}
{"sequence": "ACTATTAGATGAGACGAGGGCAACCGATAGGTTG", "PBM binding z-score": 1.42}
{"sequence": "AATACAGGGTCAACGTAGGCCAGAGTACGCACAG", "PBM binding z-score": 4.35}
{"sequence": "GCATGTAGGTAATACAAGGTGAAAGTCCGATTGT", "PBM binding z-score": 3.96}
{"sequence": "TCTATTAGTTGACGGGCAACCGACGAGTCCGTTT", "PBM binding z-score": -0.223}
{"sequence": "GCTTTTAGATCAAGGTTAAGAAAGACTAAGCTAA", "PBM binding z-score": 1.37}
{"sequence": "TCGAGTAGGTTACCAATGGGGCATTCTGCTTTCT", "PBM binding z-score": -0.229}
{"sequence": "CCTAGCGGGCCAGGGTCACTCAAGCATTTCGCTT", "PBM binding z-score": 2.72}
{"sequence": "GCTTGTAGATCAAGGATAAGAAAGACTAAGCTAA", "PBM binding z-score": 0.0456}
{"sequence": "ATATGTAGGTTAAGGGTCATCCAGGTTGGTTCGC", "PBM binding z-score": 3.69}
{"sequence": "ACAGACAGGTGAGTGAAGGTAACTCACCTGGACG", "PBM binding z-score": 1.83}
{"sequence": "CGAACTAGGTCAGAACAGGTCAGTGAAGGATGAT", "PBM binding z-score": 4.08}
{"sequence": "TCCATTAGTTGAAGGGCAACCGACGAGTCCGTTT", "PBM binding z-score": 0.553}
{"sequence": "CCTAGTTCGTCAAGGTCACACACGCTATAGGTAC", "PBM binding z-score": 4.39}
{"sequence": "CCTATTAGTTGACCACAAGGGCAACCGAAGCTCG", "PBM binding z-score": 1.23}
{"sequence": "CCTATTAGTTGACCATAAGGGCAACCGCAGCTCG", "PBM binding z-score": 1.83}
{"sequence": "TCTGCTAGGTCAGTTGGTAAGCTAACGAGCTGCC", "PBM binding z-score": 1.16}
{"sequence": "GCAGACAGGTGAAACGCAGGTAACTCAAGGTGGC", "PBM binding z-score": 1.76}
{"sequence": "CCTCGGAGGACAACAGGCGGTCAGAGCTGCCAGA", "PBM binding z-score": 0.64}
{"sequence": "TCTTGTAGATCAAAAGAGGTTAAGAAAGTGCGCT", "PBM binding z-score": 2.6}
{"sequence": "CCTACTGGGCCAAAAAGGTCATTGAAGCCGATAA", "PBM binding z-score": 3.08}
{"sequence": "CAAACTAGGTCACGGAAGGTCAAAGTCGAATGAC", "PBM binding z-score": 5.24}
{"sequence": "AGAATGAGGTTGTACGTAGATCAGGGAAGAAAGT", "PBM binding z-score": 0.638}
{"sequence": "GTATCAAGGTGAATAGGTCGTTGATGAGTAGGCG", "PBM binding z-score": 2.29}
{"sequence": "AGAACGAGGGCACGCTGAGATGATAGCAGAGTAG", "PBM binding z-score": 1.48}
{"sequence": "AGTCAAAGTTCATCTAGATAACGTAAGATATGCT", "PBM binding z-score": 1.99}
{"sequence": "CGAACTAGGTCAGAACAGGAGAGTGAAGGATGAT", "PBM binding z-score": 1.72}
{"sequence": "CAAACTAGGTGACCGGAAGGTCAAAGTCCGCATG", "PBM binding z-score": 3.57}
{"sequence": "ACAGACAGGTGAGTGAAGGAAACTCAGCTGGACG", "PBM binding z-score": -0.366}
{"sequence": "ATCCCAAGGTGATCGTGAGGTCGTTGATACTAAC", "PBM binding z-score": 3.42}
{"system": "THRa homodimer (NR concentration 90 nM)", "experiment": "PBM binding z-score (relative to random genomic background probes); higher = stronger binding; sequences stand for … in GC…GCGATTGACAGCGTAGAATGAAGG", "how_it_was_run": "as §1"}
{"sequence": "AATACAGGGCCACTAGGCCAGAGTAGGTACGAAT", "PBM binding z-score": -0.308}
{"sequence": "TCTTGTAAATCAGCAGGTTAAGAAAGCTGGCCAA", "PBM binding z-score": -0.393}
{"sequence": "ACTATTAGTTGACTTAGGGCAACCGTTACGACGC", "PBM binding z-score": 0.619}
{"sequence": "CAAACTAGGTCCCGAAAGGTCAAAGTCGAATGAC", "PBM binding z-score": 1.43}
{"sequence": "CGTCCACGGTCAGCAGGTCAGTGAAAGCGACGTG", "PBM binding z-score": -0.0318}
{"sequence": "ATCGAAAGGTCGGAGGTGAGTATACCCACCCGAA", "PBM binding z-score": -0.0288}
{"sequence": "GCTTACGGGTCAAAGGTTATTGCATGAATAGAAT", "PBM binding z-score": 0.27}
{"sequence": "ATTCGGAGGACAAAGGTCAGAGCTACGCCAGTGA", "PBM binding z-score": 0.717}
{"sequence": "GGTAGCAGGCCATTTGGGTCACTCAATGACGGGC", "PBM binding z-score": 0.696}
{"sequence": "GATACAGGGTCAGCTCGAGGCCAGAGTATGGAAA", "PBM binding z-score": 0.628}
{"sequence": "GCTTGTAGATCAAGGTTAAGATAGACTAAGCTAA", "PBM binding z-score": -0.344}
{"sequence": "ACTATTAGATGAGACGAGGGCAACCGATAGGTTG", "PBM binding z-score": 0.659}
{"sequence": "AATACAGGGTCAACGTAGGCCAGAGTACGCACAG", "PBM binding z-score": 1.24}
{"sequence": "GCATGTAGGTAATACAAGGTGAAAGTCCGATTGT", "PBM binding z-score": 0.81}
{"sequence": "TCTATTAGTTGACGGGCAACCGACGAGTCCGTTT", "PBM binding z-score": -0.348}
{"sequence": "GCTTTTAGATCAAGGTTAAGAAAGACTAAGCTAA", "PBM binding z-score": 0.0946}
{"sequence": "TCGAGTAGGTTACCAATGGGGCATTCTGCTTTCT", "PBM binding z-score": -0.884}
{"sequence": "CCTAGCGGGCCAGGGTCACTCAAGCATTTCGCTT", "PBM binding z-score": 1.19}
{"sequence": "GCTTGTAGATCAAGGATAAGAAAGACTAAGCTAA", "PBM binding z-score": -0.696}
{"sequence": "ATATGTAGGTTAAGGGTCATCCAGGTTGGTTCGC", "PBM binding z-score": 1.82}
{"sequence": "ACAGACAGGTGAGTGAAGGTAACTCACCTGGACG", "PBM binding z-score": -0.0711}
{"sequence": "CGAACTAGGTCAGAACAGGTCAGTGAAGGATGAT", "PBM binding z-score": 0.526}
{"sequence": "TCCATTAGTTGAAGGGCAACCGACGAGTCCGTTT", "PBM binding z-score": 0.351}
{"sequence": "CCTAGTTCGTCAAGGTCACACACGCTATAGGTAC", "PBM binding z-score": 4.47}
{"sequence": "CCTATTAGTTGACCACAAGGGCAACCGAAGCTCG", "PBM binding z-score": 0.878}
{"sequence": "CCTATTAGTTGACCATAAGGGCAACCGCAGCTCG", "PBM binding z-score": 1.49}
{"sequence": "TCTGCTAGGTCAGTTGGTAAGCTAACGAGCTGCC", "PBM binding z-score": -0.266}
{"sequence": "GCAGACAGGTGAAACGCAGGTAACTCAAGGTGGC", "PBM binding z-score": -0.397}
{"sequence": "CCTCGGAGGACAACAGGCGGTCAGAGCTGCCAGA", "PBM binding z-score": -0.125}
{"sequence": "TCTTGTAGATCAAAAGAGGTTAAGAAAGTGCGCT", "PBM binding z-score": -0.614}
{"sequence": "CCTACTGGGCCAAAAAGGTCATTGAAGCCGATAA", "PBM binding z-score": 0.418}
{"sequence": "CAAACTAGGTCACGGAAGGTCAAAGTCGAATGAC", "PBM binding z-score": 2.79}
{"sequence": "AGAATGAGGTTGTACGTAGATCAGGGAAGAAAGT", "PBM binding z-score": 0.288}
{"sequence": "GTATCAAGGTGAATAGGTCGTTGATGAGTAGGCG", "PBM binding z-score": 0.898}
{"sequence": "AGAACGAGGGCACGCTGAGATGATAGCAGAGTAG", "PBM binding z-score": -0.0737}
{"sequence": "AGTCAAAGTTCATCTAGATAACGTAAGATATGCT", "PBM binding z-score": -0.582}
{"sequence": "CGAACTAGGTCAGAACAGGAGAGTGAAGGATGAT", "PBM binding z-score": 0.0817}
{"sequence": "CAAACTAGGTGACCGGAAGGTCAAAGTCCGCATG", "PBM binding z-score": 1.86}
{"sequence": "ACAGACAGGTGAGTGAAGGAAACTCAGCTGGACG", "PBM binding z-score": -0.967}
{"sequence": "ATCCCAAGGTGATCGTGAGGTCGTTGATACTAAC", "PBM binding z-score": 2.59}
